TrxR1 inh: qHTS Assay for Inhibitors of Mammalian Selenoprotein Thioredoxin Reductase 1 (TrxR1): qHTS; Thioredoxin reductase 1, cytoplasmic (Rattus norvegicus), O89049; recombinant rTrxR1, NADPH fluorescence consumption, selenite substrate; Potency, µM (series often up to 114 µM), hits mostly inhibitors; hit rate 1% among 390,000; AID 588453, 2011; note: nearly all actives have a fitted effect of over 65% in size
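Rat TrxR1 (90 nM in the dispensed reagent) was pre-reduced with 400 uM NADPH for 5 min at room temperature, then incubated with compound for 15 min. After 400 uM selenite was added, NADPH fluorescence (Ex 340/Em 450 nm) was followed for 8 min.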
A549 viability: Nrf2 qHTS screen for inhibitors: counterscreen for cytotoxicity. A549 ARE-Fluc cells, CellTiter-Fluor viability, 18-24 h. hit rate 0.16% among 390,000. Potency, µM (highest dose often 46 µM), hits mostly inhibitors
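Cytotoxicity counterscreen: CellTiter-Fluor fluorescence was measured in A549 ARE_Fluc cells after 18-24 h of compound exposure in a concentration series. The subsequent BugLite luminescent read reports ARE-luciferase activity.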
Nrf2 ARE act: qHTS of Nrf2 Activators | Potency, µM (highest dose often 46.1 µM), most hits filed as activators | AID 624171, 2012 | hit rate 0.31% among 410,000 | AREc32 ARE-luciferase reporter (MCF7-derived line), luminescence, 24 h; note: nearly all actives have a fitted effect of over 65% in size
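ARE activation measured as luciferase luminescence (Steady-Glo, 30 min RT) in AREc32_Fluc cells after 24 hr compound exposure at 37 deg C, 5% CO2; cells seeded overnight at 1000/well in OPTI-MEM, 5% FBS.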
GALK inh: qHTS Assay for Inhibitors of Human Galactokinase (GALK). AID 1868, 2009. Purified GALK, Kinase-Glo residual ATP luminescence. P51570. hit rate 0.007% among 270,000. Potency, µM (highest dose often 57.5 µM), usual class: inhibitors
Target sequence (P51570 whole entry, looked up): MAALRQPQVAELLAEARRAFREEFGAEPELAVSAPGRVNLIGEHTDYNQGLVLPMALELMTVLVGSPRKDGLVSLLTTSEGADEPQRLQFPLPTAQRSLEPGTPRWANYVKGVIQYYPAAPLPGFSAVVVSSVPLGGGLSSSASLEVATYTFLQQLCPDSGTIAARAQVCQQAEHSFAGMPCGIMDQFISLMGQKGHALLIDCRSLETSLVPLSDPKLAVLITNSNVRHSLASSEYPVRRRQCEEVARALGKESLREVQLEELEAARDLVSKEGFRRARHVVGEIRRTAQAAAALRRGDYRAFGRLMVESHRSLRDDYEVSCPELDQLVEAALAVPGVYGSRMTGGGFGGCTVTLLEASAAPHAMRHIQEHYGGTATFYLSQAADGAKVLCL
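Quantitative HTS: GALK 5 nM, ATP 35 uM, galactose 100 uM, 1 h room temperature, then luciferase-based ATP detection.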
TrxR1 substrate: qHTS Assay for Substrates of Mammalian Selenoprotein Thioredoxin Reductase 1 (TrxR1): qHTS; purified TrxR1 substrate turnover, NADPH consumption readout; Potency, µM (titrated, usually from 114 µM); hit rate 0.01% among 390,000; note: nearly all actives have a fitted effect of over 50% in size
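Rat TrxR1, dispensed at 90 nM, was prereduced with 400 uM NADPH (final) for 5 min at ~22 deg C, then incubated with compound 15 min before 400 uM selenite. A first-read NADPH fluorescence drop versus no-compound background flagged substrates.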
Nrf2 block: Nrf2 qHTS screen for inhibitors | A549 ARE-Fluc reporter, luciferase luminescence, 18-24 h | Potency, µM (titrated, usually from 46 µM), hits mostly inhibitors | hit rate 2.1% among 360,000 | AID 504444, 2011; note: nearly all actives have a fitted effect of over 60% in size
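Quantitative HTS in A549 cells stably bearing an antioxidant response element-firefly luciferase construct. Inhibition of Nrf2-driven transcription was scored by luminescence after 18-24 h of compound exposure at 37 °C.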
Of the large screens only hits and unclear results are named; the others gave an inactive call. Sampled rows, rich in hits. Any-hit rate of the full collection: about 3%. Calls come from the whole dose curve; as a rule, active = well fitted curve in the direction sought with a large enough effect; inconclusive = small, poorly fitted or top-dose-only effect, or another doubt; inactive = no such curve, though single readings can be large; an effect the other way counts as inactive or inconclusive.

COc1ccc(CCNC(=O)C(=O)NCC(c2cccs2)S(=O)(=O)c2ccc(F)cc2)cc1 (configuration not stated)	none (no result: GALK inh, Nrf2 block)
CC1=C(c2ccc(Cl)cc2)S(=O)(=O)NC1=NCc1ccc(C)cc1	Nrf2 block inconclusive (no result: GALK inh)
COc1ccc(/C=C2\SC(=O)NC2=S)cc1OC	TrxR1 inh inconclusive, A549 viability 12µM, Nrf2 ARE act inconclusive, Nrf2 block inconclusive
Cc1ccc(NC(=S)c2ccncc2)c(C)c1	TrxR1 inh 20µM, A549 viability inconclusive, Nrf2 block inconclusive
Cc1cc(=O)oc2c(CN3CCCC3)c(O)ccc12	TrxR1 inh 17.8µM
Cc1ccc(S(=O)(=O)ON2C(=O)c3ccccc3C2=O)c(C)c1	TrxR1 inh 3.55µM
CCOC(=O)c1c(C)oc2c1c(/C=N/c1ccccn1)c(O)c1ccccc12	none (no result: Nrf2 ARE act, GALK inh)
C=CCNc1ncnc2c1ncn2C1OC(CO)C(O)C1O (configuration not stated)	Nrf2 block inconclusive
O=C(Nc1c(C(=O)Nc2ccccc2F)oc2ccccc12)c1cc2ccccc2o1	Nrf2 block inconclusive (no result: GALK inh)
COc1ccc(C2/C=C\CN(C(=O)CC(C)(C)C)C(C)C(=O)N2Cc2ccc(F)cc2)cc1 (configuration not stated)	none (no result: Nrf2 ARE act, GALK inh)
COc1ccccc1Cc1nc2ccccc2nc1SCC(=O)NCc1ccc(F)cc1	none (no result: GALK inh, Nrf2 block)
CC(=O)c1ccc(N2CCN(C(=O)Nc3ccc(C(C)C)cc3)CC2)cc1	A549 viability inconclusive, Nrf2 block 7.3µM
CC1CCCCN1c1c(S(=O)(=O)c2ccc(Cl)cc2)cnc2ccccc12 (configuration not stated)	Nrf2 block inconclusive (no result: GALK inh)
N=c1scc(-c2ccccc2)n1/N=C/c1ccco1	Nrf2 ARE act 11.2µM
O=C(OCn1ncc(Cl)c(Cl)c1=O)c1cccc(C(F)(F)F)c1	TrxR1 inh 16µM (no result: A549 viability)
O=C(CSc1ncnc2ccccc12)c1ccco1	Nrf2 ARE act 2.82µM
Cc1cc(OCC(=O)Nn2cnnc2)c(C)cc1Br	TrxR1 inh 14.1µM
Cc1cc(C)cc(NC(=S)NCc2cccs2)c1	TrxR1 inh inconclusive, A549 viability inconclusive, Nrf2 block 23µM
Cc1cccc(OCC(=O)NN2C(=O)C3C4C=CC(O4)C3C2=O)c1 (configuration not stated)	none
CC(=O)Nc1cccc(Oc2ncnc3scc(-c4ccc(C)cc4)c23)c1	A549 viability inconclusive, Nrf2 block 18µM
Cc1ccc(S(=O)(=O)N2[C@@H](c3ccc(C(C)(C)C)cc3)C(C(=O)O)=CC[C@H]2c2ccc(C(C)C)cc2)cc1	TrxR1 inh inconclusive, A549 viability inconclusive, Nrf2 block 2.9µM (no result: GALK inh)
CCO[C@H]1OC(C(=O)N2CCN(Cc3ccccc3)CC2)=C[C@@H](c2ccc(C(F)(F)F)cc2)[C@@H]1CCCO	A549 viability inconclusive, Nrf2 block 29µM
CC(C)c1ccc(NC(=O)COC(=O)CSc2nnc(N)s2)cc1	none
COc1ccc(C)c2sc(NC(=O)CCS(=O)(=O)c3ccccc3)nc12	TrxR1 inh 39.8µM, Nrf2 ARE act inconclusive
COC(=O)c1ccccc1NC(=O)Cn1c(=O)n(CCC(=O)NCc2ccccc2OC)c(=O)c2ccccc21	none (no result: GALK inh)
COc1cccc(NC(=O)CSc2cc(C)[nH]c(=O)n2)c1	none (no result: GALK inh, Nrf2 block)
CCOc1ccc(S(=O)(=O)c2c(C(=O)c3ccc(CC)cc3)cnc3ccc(C)cc23)cc1	none (no result: GALK inh)
COc1ccc(C(=O)Nc2ccccc2C(=O)N/N=C/c2ccccn2)cc1OC	Nrf2 block 9.2µM
CCC(C)N(C(=O)COC(=O)CNC(=O)c1sc2ccccc2c1Cl)C1CCS(=O)(=O)C1 (configuration not stated)	none
CC(C)Cn1c(/C=C/c2ccco2)nc2ccccc21	Nrf2 ARE act 12.6µM (no result: GALK inh)
CCOC(=O)c1cnc2nc(NCc3ccc(OCC)cc3)[nH]n2c1=O	none (no result: GALK inh)
Cn1c(=O)[nH]c(=O)c2c1nc([N+](=O)[O-])n2Cc1ccccc1	TrxR1 inh 6.3µM, A549 viability inconclusive, Nrf2 ARE act inconclusive, Nrf2 block 23µM
COC(=O)c1c(S(C)(=O)=O)nc(-c2ccccc2)[nH]c1=O	TrxR1 inh 40µM

Source: PubChem (National Center for Advancing Translational Sciences (NCATS))
